Assay outcomes (PubChem BioAssay)
Shown are actives, neighbours in structure and some others; about 3.6% of the full set was active somewhere.
ERK AVP block: inhibitors of vasopressin-stimulated ERK signaling pathway; HEK293-V1b, vasopressin-stimulated pERK AlphaScreen; Potency, µM (highest dose often 57.5 µM), for inactives: at the top dose activity, negative = inhibition, hits mostly inhibitors; hit rate 0.99% among 72,000; also: % is scaled to controls: 0 for no effect and ±100 for the full control effect; nearly all actives have a fitted effect of over 55% in size
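Overnight-seeded V1b-HEK293 cells in 1% FBS got compound, then vasopressin (25 nM final, 5 min, 37C), then lysis buffer. AlphaScreen detection of phospho-ERK; activity normalized to basal and full-stimulation controls.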
TSHR ag: TSH receptor (human) agonism. P16473. HEK293-CNG-TSHR cells (CNG channel as cAMP sensor), membrane potential dye, cAMP. Potency, µM (series often up to 57.1 µM), inactives show top-dose activation, usual class: activators. hit rate 0.48% among 73,000. AID 926; active = well fitted activation curve with a large enough effect in the main read-out, with a control signal flat, not every such curve was filed as active; inconclusive = small, poorly fitted or top-dose-only effect, or a change in a side signal; inactive = no such curve, though single readings can be large or run the other way; % of control where 0% means no effect;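 also: the control signal comes from parental cells without the receptor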
Target sequence (P16473 whole entry, looked up): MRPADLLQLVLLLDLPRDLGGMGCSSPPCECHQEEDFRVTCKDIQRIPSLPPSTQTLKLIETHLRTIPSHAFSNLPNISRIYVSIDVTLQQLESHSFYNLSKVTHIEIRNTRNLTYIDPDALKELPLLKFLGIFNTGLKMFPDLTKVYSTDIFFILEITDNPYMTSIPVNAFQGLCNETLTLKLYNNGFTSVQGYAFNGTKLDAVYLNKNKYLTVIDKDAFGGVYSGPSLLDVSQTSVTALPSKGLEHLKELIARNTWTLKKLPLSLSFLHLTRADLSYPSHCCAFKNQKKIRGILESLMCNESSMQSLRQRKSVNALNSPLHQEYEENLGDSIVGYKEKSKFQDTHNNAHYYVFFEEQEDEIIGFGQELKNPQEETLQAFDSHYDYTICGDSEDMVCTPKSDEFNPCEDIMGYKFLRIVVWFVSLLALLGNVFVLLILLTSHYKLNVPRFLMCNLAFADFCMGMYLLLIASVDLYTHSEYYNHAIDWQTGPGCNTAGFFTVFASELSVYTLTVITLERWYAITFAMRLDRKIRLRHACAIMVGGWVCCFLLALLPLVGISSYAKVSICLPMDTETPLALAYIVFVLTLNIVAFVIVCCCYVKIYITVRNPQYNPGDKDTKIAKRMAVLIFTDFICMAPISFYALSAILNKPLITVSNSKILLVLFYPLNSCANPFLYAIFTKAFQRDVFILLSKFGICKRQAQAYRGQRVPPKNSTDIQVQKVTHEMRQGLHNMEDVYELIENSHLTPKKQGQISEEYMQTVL
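HEK 293 cells stably expressing TSHR and a cAMP-gated CNG channel; parental CNG-only cells as counterscreen. Cells preloaded 60 min with membrane potential dye plus 100 uM RO 20-1724, then compound 30 min; fluorescence read at 590 nm.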
CRE-bla Fsk: modulators of forskolin-stimulated CRE signaling in CHO cells | CHO CRE-bla reporter (cAMP response element driving beta-lactamase), forskolin EC10, beta-lactamase ratio | Potency, µM (titrated, usually from 38.2 µM), inactives show at the top dose activity change, negative = inhibition, most hits filed as activators | hit rate 2.5% among 71,000 | AID 662; active = well fitted activation curve with a large enough effect in the signal ratio, with a control signal flat, not every such curve was filed as active; inconclusive = small, poorly fitted or top-dose-only effect, or effect the other way, or a change in a side signal; the % refers to the signal ratio; also: % of control where 0% means no effect
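The 460nm/530nm emission ratio after CCF4 loading defined %Activity, from which AC50 values were obtained. CRE-bla CHO cells received compound dilution series together with an EC10 level of NKH 477 for 3 hours at 37 degrees Celsius.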
HEK293 cAMP cs: raises cAMP in parental HEK293 cells, TSHR agonist counter-screen; parental HEK293 CNG cAMP sensor, membrane potential fluorescence; Potency, µM (doses to about 57.1 µM), inactives show at the highest dose activation, actives largely listed as activators; hit rate 2.5% among 73,000; AID 938; also: % of control where 0% means no effect; nearly all actives have a fitted effect of over 55% in size
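Parental HEK 293 cells stably expressing a modified CNG channel (no TSHR) report cAMP rise as membrane depolarization. Membrane potential dye with 100 uM RO 20-1724 was loaded for 60 min at room temperature, then compound added for 30 min; fluorescence read at 590 nm.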
IkB signaling: IkB pathway inhibition in ABC-DLBCL cells | ABC-DLBCL IkBa-CBG/CBR dual luciferase ratio, 4 h; response scale: scaled: untreated 0%, proteasome inhibitor 100% | Potency, µM (series often up to 57.1 µM), inactives show top-dose IkBa stabilization activation | hit rate 0.04% among 110,000; active = well fitted curve in the direction sought with a large enough effect in the signal ratio, not every such curve was filed as active; inconclusive = small, poorly fitted or top-dose-only effect, or a change in a side signal; the % refers to the signal ratio;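 also: the direction sought is a rising ratio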
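In this assay, an IκBα–CBG68 fusion accumulates when IKK-driven degradation is blocked; native CBR normalizes for cell number. OCI-Ly3 cells were treated 4 h with compound and doxycycline, then green and red light read after Chroma-Glo addition.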
Starred values were filed as active, the others as inactive; [ ] = remark or other dose. Unless noted, calls follow the shape of the dose curve; as a rule, active = well fitted curve in the direction sought with a large enough effect; inconclusive = small, poorly fitted or top-dose-only effect, or another doubt; inactive = no such curve, though single readings can be large; an effect the other way counts as inactive or inconclusive. Potency is read from the fitted curve at half-maximal effect.

What do the screens show for `O=C(Cn1cc2c(n1)CCCC2)NCCCN1CCN(c2ccccc2F)CC1`?
ERK AVP block: -16.9%; TSHR ag: 12.1%; CRE-bla Fsk: -12.0%; HEK293 cAMP cs: 8.6%; IkB signaling: -1.9%

How did Cc1nc2ccccc2c(=O)n1NCc1cc(Br)cs1 do in these assays?
ERK AVP block: 7.4%; TSHR ag: inconclusive; CRE-bla Fsk: -24.5%; HEK293 cAMP cs: 15.8µM*; IkB signaling: -2.7%

Results for COc1ccccc1CNc1ncnc2c1nnn2Cc1ccccc1 ?
ERK AVP block: -9.8%; TSHR ag: inconclusive; CRE-bla Fsk: 11.8%; HEK293 cAMP cs: 12.6µM*; IkB signaling: inconclusive

How did CCN(CC)c1ccc(NC(=O)c2ccco2)c(C)c1 do in these assays?
ERK AVP block: -5.4%; TSHR ag: -4.1%; CRE-bla Fsk: 0.5%; HEK293 cAMP cs: -3.6%; IkB signaling: -0.3%

Results for CCOC(=O)C(CC)Sc1nc2c(c(=O)[nH]c(=O)n2C)n1C/C=C(/C)Cl (stereo unspecified) ?
ERK AVP block: inconclusive; TSHR ag: inconclusive; CRE-bla Fsk: inconclusive; HEK293 cAMP cs: inconclusive; IkB signaling: 1.8%

How did COC(=O)c1scc(-c2ccc(C)cc2)c1S(=O)(=O)N1CCN(c2ccc(OC)cc2)CC1 do in these assays?
IkB signaling: -1.0%

How did CCNc1ncc2nc(C)c(=O)n(Cc3cccs3)c2n1 do in these assays?
ERK AVP block: 15.8µM*; TSHR ag: inconclusive; CRE-bla Fsk: 10µM*; HEK293 cAMP cs: inconclusive; IkB signaling: -0.5%[11.4 µM]

Results for O=c1oc2ccccc2n1Cn1c(=O)oc2ccccc21 ?
ERK AVP block: 23.0%; CRE-bla Fsk: -0.5%; HEK293 cAMP cs: 26.7%; IkB signaling: 0.5%

How did COc1cc2c(=O)n(Cc3ccco3)c(=O)n(CC(=O)c3cccc(Br)c3)c2cc1OC do in these assays?
ERK AVP block: -2.6%; TSHR ag: 15.6%[11.4 µM]; CRE-bla Fsk: 3.98µM*; HEK293 cAMP cs: 28.0%; IkB signaling: 0.6%

What do the screens show for `Cc1ccc(Cl)cc1Nc1nn2c(=O)c3ccc(C(=O)NC4CCC(C)CC4)cc3nc2s1` (stereo unspecified)?
IkB signaling: -1.0%

What do the screens show for `CCN(C1CCCCC1)S(=O)(=O)c1cn(C)c(=O)n(C)c1=O`?
TSHR ag: inconclusive; CRE-bla Fsk: inconclusive; HEK293 cAMP cs: 3.16µM*; IkB signaling: -0.5%

Results for CC1(c2ccc3noc(-c4ccc(Cl)cc4)c3c2)OCCO1 ?
ERK AVP block: 15.8µM*; TSHR ag: inconclusive; CRE-bla Fsk: -9.9%; HEK293 cAMP cs: inconclusive; IkB signaling: 0.5%

How did COCCOC(=O)c1[nH]c2c(c1C)C(=O)CC(c1ccco1)C2 (stereo unspecified) do in these assays?
ERK AVP block: inconclusive; TSHR ag: -7.0%; CRE-bla Fsk: 10µM*; HEK293 cAMP cs: 2.2%; IkB signaling: inconclusive

Results for COc1ccc(OCCC(=O)Nc2cc(C)on2)cc1 ?
ERK AVP block: 1.1%; TSHR ag: 9.1%; CRE-bla Fsk: 0.6%; HEK293 cAMP cs: 1.6%; IkB signaling: 1.0%

Results for CCNc1nc(N)nc(Oc2ccc(OCCOc3ccc(Cl)cc3Cl)nn2)n1 ?
ERK AVP block: inconclusive; TSHR ag: 5.2%; CRE-bla Fsk: 6.31µM*; HEK293 cAMP cs: 0.7%; IkB signaling: -0.4%

What do the screens show for `Cc1ccc(NC(=O)c2ccc3c(O)c(S(=O)(=O)c4ccc(Cl)cc4)c(=O)[nH]c3c2)cc1`?
IkB signaling: 2.6%

How did CSCCOC(=O)c1[nH]c2c(c1C)C(=O)CC(c1ccco1)C2 (stereo unspecified) do in these assays?
ERK AVP block: inconclusive; TSHR ag: 9.3%; CRE-bla Fsk: 7.94µM*; HEK293 cAMP cs: 25.1%; IkB signaling: inconclusive

How did Cc1nc2cnc(N3CCOCC3)nc2n(C)c1=O do in these assays?
ERK AVP block: -14.6%; TSHR ag: 5.6%; CRE-bla Fsk: 12.5%; HEK293 cAMP cs: 8.3%; IkB signaling: 2.3%[11.4 µM]

Results for CC(=O)Nc1cccc(C(=O)N2CCN(Cc3ccccc3)CC2)c1 ?
ERK AVP block: 7.9%; TSHR ag: -0.3%; CRE-bla Fsk: -9.6%; HEK293 cAMP cs: 0.5%; IkB signaling: -0.9%

How did CCOCCCn1c(=N)c(S(=O)(=O)c2ccc(C)cc2)cc2c(=O)n3ccccc3nc21 do in these assays?
IkB signaling: -2.5%

Results for CCOC(=O)c1c(NC(=O)c2cccs2)sc2c1CCC2 ?
ERK AVP block: 5.6%; TSHR ag: 2.4%; CRE-bla Fsk: 3.16µM*; HEK293 cAMP cs: 0.0%; IkB signaling: -0.9%

How did COc1ccc(N2CCN(c3nc(NCCc4ccc(OC)c(OC)c4)nc(OC)n3)CC2)cc1 do in these assays?
ERK AVP block: 15.8µM*; TSHR ag: inconclusive; CRE-bla Fsk: 3.16µM*; HEK293 cAMP cs: inconclusive; IkB signaling: inconclusive

Results for COc1cc(CO)cc(Br)c1OCC(=O)O ?
ERK AVP block: -17.2%; TSHR ag: 25.1µM*; CRE-bla Fsk: -6.5%; HEK293 cAMP cs: 13.4%; IkB signaling: -1.9%

Results for COc1ccc(-c2cc(C(F)(F)F)nc(SCC(=O)Nc3cc(C)on3)n2)cc1OC ?
ERK AVP block: -19.5%; TSHR ag: 6.1%; CRE-bla Fsk: 2µM*; HEK293 cAMP cs: 19.7%; IkB signaling: 0.1%

What do the screens show for `CCN(CC)c1ccc(NC(=O)c2ccc(Br)o2)c(C)c1`?
ERK AVP block: 25.1µM*; TSHR ag: 12.8%; CRE-bla Fsk: -13.7%; HEK293 cAMP cs: 16.8%; IkB signaling: -6.3%

How did CC1=C(C(=O)Nc2ccccc2)C(c2ccco2)C(C#N)=C(SCc2ccccc2)N1 (stereo unspecified) do in these assays?
ERK AVP block: 18.8%; CRE-bla Fsk: inconclusive; HEK293 cAMP cs: 25.9%; IkB signaling: inconclusive

Results for CCOC(=O)c1c(NC(=O)c2ccco2)sc(C(=O)N2CCCC2)c1C ?
ERK AVP block: inconclusive; CRE-bla Fsk: 12.6µM*; HEK293 cAMP cs: 19.8%; IkB signaling: -4.5%

How did CC(C)Oc1cccc(C(=O)Nc2ccccc2N2CCOCC2)c1 do in these assays?
ERK AVP block: -9.7%; TSHR ag: inconclusive; CRE-bla Fsk: inconclusive; HEK293 cAMP cs: inconclusive; IkB signaling: 2.4%

What do the screens show for `CCCCS/C(=C(/C#N)C(N)=O)c1cc2c([nH]1)CCCC2`?
ERK AVP block: inconclusive; TSHR ag: inconclusive; CRE-bla Fsk: -14.5%; HEK293 cAMP cs: 5.01µM*; IkB signaling: inconclusive

What do the screens show for `COc1ccc(Cn2c(=O)n(-c3ccc(C)cc3)c(=O)c3c2c2cc(C)ccc2n3C)cc1`?
IkB signaling: -0.4%
